CBX7 AlphaScr – CBX7 chromodomain binding inhibitors, primary screen, biochemical, AlphaScreen | Chromobox protein homolog 7 (Homo sapiens), O95931 | AID 1224903, 2016 | normalised signal (fraction of DMSO) (test concentration not listed) | actives 1.1% (n = 66,000) | AlphaScreen His6-CBX7 / biotin-H3K27me3 peptide binding; stronger effect = lower value; in the data active means normalised signal below about 0.5
Target sequence (O95931 whole entry, looked up): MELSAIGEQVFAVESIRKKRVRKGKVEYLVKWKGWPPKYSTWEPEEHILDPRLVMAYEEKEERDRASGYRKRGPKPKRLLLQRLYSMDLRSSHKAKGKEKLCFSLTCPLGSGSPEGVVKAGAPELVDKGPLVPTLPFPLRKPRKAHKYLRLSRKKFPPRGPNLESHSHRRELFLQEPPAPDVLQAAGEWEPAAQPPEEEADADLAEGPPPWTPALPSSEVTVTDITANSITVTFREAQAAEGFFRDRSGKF
Active calls of the source: *; ! = not confirmed by another sample. This is one part of a sample in which hits are shown more often than they occur.

SMILES	CBX7 AlphaScr
Cc1ccccc1Nc1c(-c2ccc(N(C)C)cc2)nc2cccc(C)n12	0.46*
Cc1ccccc1Nc1nc(-c2c(C)nc3ccccn23)cs1	0.88
CCn1cnc2cc(NCc3ccc(OC)cc3OC)ccc21	0.93
Cc1ccc2[nH]c(C)c(CCNS(=O)(=O)c3ccc(F)cc3)c2c1	0.45*
Fc1cccc(F)c1CSc1nnc(-c2cccnc2)n1-c1ccccc1	1
CCOC(=O)c1cnc2c(C)cccc2c1Nc1ccc(N(CC)CC)cc1	0.12*
O=C(CC(C(=O)N1CCc2ccccc21)n1ccnc1)NC1CC1 (centres undefined)	1
COc1ccc(-c2nc3ccc(C)cn3c2Nc2ccc3c(c2)OCCO3)cc1	0.97
Oc1ccccc1-c1nc(-c2ccccc2)c(-c2ccc(F)cc2)[nH]1	0.58
O=C(C1CC1)N1CCc2cc(S(=O)(=O)NCCc3ccc(Cl)cc3)ccc21	1
CCc1ccc(N(CC(=O)Nc2ccc(C)cc2)S(=O)(=O)c2c(C)noc2C)cc1	0.99
COc1ccccc1NC(=O)c1ccc(CNc2c(N3CCC(C)CC3)c(=O)c2=O)cc1	1
Cc1cccc(NCC(O)Cn2c(C)c(C)c3ccccc32)c1 (centres undefined)	0.47*
O=C(Nc1ncc(Cc2ccc(Cl)cc2)s1)c1ccco1	0.96
CC1=Nc2cc(C(=O)N3CCCCC3)ccc2Sc2ccc(Cl)cc21	0.95
COc1ccc(OC)c(NC(=O)c2c(NCc3ccc(OC)c(OC)c3)sc3c2CCC3)c1	0.71
O=C(CCc1nc(-c2ccccc2F)no1)NCCN1CCN(c2ccccc2F)CC1	1
O=C(NCc1cc2cc(Cl)ccc2[nH]1)c1cccc(COc2ccc(Cl)cc2)c1	1.1
CC1CCN(Cc2nc(-c3ccccc3)no2)CC1	0.91
COc1ccc(NC(=O)c2ccc(NS(=O)(=O)c3cccs3)cc2)cc1Cl	1
CCCCNC(=O)c1sc2ncn(CC(=O)Nc3ccc(C)c(Cl)c3)c(=O)c2c1C	1
CCn1cnc2cc(NCc3ccncc3)ccc21	0.96
COc1cccc(OC)c1C(=O)Nc1cccc(-c2nc3cc(C)ccc3o2)c1	0.9
Cc1c(C)n(CC(O)CNc2ccccc2)c2ccccc12 (centres undefined)	0.25*
COc1ccc(-c2noc(C(c3ccccc3)c3ccccc3)n2)cc1	1.1
SMILES	CBX7 AlphaScr
Brc1ccc2nc(-c3ccccn3)c(Nc3ccccc3)n2c1	0.96
COc1ccc(-c2cn(-c3ccc(F)cc3)c(SCC(=O)Nc3cccc(Cl)c3)n2)cc1OC	0.6
COc1cccc(CNc2ccc3c(c2)nc(C)n3Cc2ccccc2)c1OC	0.31*
COc1ccc2cc(CCNC(=O)c3ccc(Br)cc3)c(=O)[nH]c2c1	1
COc1ccc(N2CCN(c3oc(COc4cccc(C)c4)nc3C#N)CC2)cc1	0.49*
COc1cc(C)c(S(=O)(=O)NCCc2c(C)[nH]c3ccc(F)cc23)cc1C	0.95
CCN(CCCNC(=O)Cc1cn(C)c2ccccc12)c1cccc(C)c1	0.32*
Cc1nc(N2CCOCC2)c2c(C)c(C(=O)Nc3ccc4c(c3)OCO4)sc2n1	0.98
COc1ccc(-c2nc(-c3ccccc3F)[nH]c2-c2ccc(OC)cc2)cc1	0.47*
OC1CCCc2c1[nH]c1ccc(OCc3ccccc3)cc21 (centres undefined)	0.43*
Cc1ccc2[nH]c3c(c2c1)CCCC3NCCCO (centres undefined)	1
CCCCN(CC)C(=O)CCC(=O)Nc1ccc2nc(N3CC(C)CC(C)C3)cc(C)c2c1 (centres undefined)	1.1
CCCCCC1CCC(c2ccc(-c3nc(-c4ccncc4)no3)cc2)CC1 (centres undefined)	1
O=C(NCC1COc2ccccc2O1)c1cc(=O)[nH]c2ccc(S(=O)(=O)N3CCCCC3)cc12 (centres undefined)	0.95
O=C(CCCN1C(=O)c2cccnc2C1=O)N1CCN(c2ccccc2F)CC1	0.34*
Cc1ccc(-c2csc(Nc3ccc(F)cc3)n2)cc1	0.94
Cc1ccc(Nc2nc(-c3ccc(-c4ccccc4)cc3)cs2)cc1Cl	0.88
CCOc1ccc(C(=O)NCCc2cc3c(C)ccc(C)c3[nH]c2=O)cc1	1.1
CCOC(=O)c1cnc2c(C)cccc2c1Nc1ccc(C)c(C)c1	1.5
CN(CCc1ccccn1)C1CCN(Cc2ccccc2)CC1	1
CCc1cccc(C)c1NC(=O)CCCN1C(=O)c2cccnc2C1=O	1
COc1ccccc1-c1nnc(NC(=O)c2ccc(S(=O)(=O)N3CCCC3)cc2)o1	0.62
CCCn1cnc2cc(NCc3cccc(OC)c3)ccc21	0.56
COc1cccc(OCC(=O)N(Cc2nc(-c3cccc(C)c3)no2)C(C)C)c1	0.74
Cc1cccc(-c2nc(C(=O)NCc3ccc(Cl)cc3)c(C)o2)c1	1

Compound activity: PubChem BioAssay, Bradner/Qi Labs at DFCI
